DENV2 CPE rescue – protects cells from dengue virus 2 cytopathic effect | DENV2-infected cells, cytopathic effect rescue, plate reader | 350,000 compounds, 1.7% hits | CPE inhibition, % at 9.99 µM | AID 651640; in the data active means CPE inhibition above about 20%, passing the limit was not always enough; tested in BHK-21 cells;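 further: 0% = median of neutral control wells and 100% = median of positive control wells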
GSIS activator – GLuc luminescence reporter in INS-1E cells, primary screen for activators of glucose-dependent secretion of insulin; INS-1E GLuc reporter insulin secretion, 2-3 h; activation, % at 16.6 µM; 370,000 compounds, 0.61% hits; AID 743287;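 active means lowest replicate activation of at least 40%, so every replicate reaches that level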;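 further: 0% = median of neutral control wells and 100% = median of IBMX positive control wells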
CaV13 ICDI inh – Primary screen for inhibitors of IQ motif and Ca2+-dependent inactivation inhibitor domain binding in CACNA1D, Förster resonance energy transfer in living cells, … | HEK cells, CFP/YFP FRET ICDI-IQ, plate reader, 10 min; percent FRET-ratio fall versus neutral wells | inhibition, % at 12.3 µM | 340,000 compounds, 0.098% hits;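 active means mean replicate inhibition of at least 30% and at least 1% of replicates passing that level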;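 further: 0% = median of the neutral control wells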
ERAP1 inh – inhibitors of human ERAP1 aminopeptidase; 340,000 compounds, 0.15% hits; inhibition, % at 10.7 µM; Q9NZ08; recombinant ERAP1, Leu-AMC fluorescence, 60 min; AID 652197;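 active means mean replicate inhibition of at least 30%, or all replicates individually reaching that 30% level; inactive means mean below 30% and not every replicate reaching it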;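 further: 0% = neutral control wells and 100% = L-leucinethiol positive control wells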
Target sequence (Q9NZ08 whole entry, looked up): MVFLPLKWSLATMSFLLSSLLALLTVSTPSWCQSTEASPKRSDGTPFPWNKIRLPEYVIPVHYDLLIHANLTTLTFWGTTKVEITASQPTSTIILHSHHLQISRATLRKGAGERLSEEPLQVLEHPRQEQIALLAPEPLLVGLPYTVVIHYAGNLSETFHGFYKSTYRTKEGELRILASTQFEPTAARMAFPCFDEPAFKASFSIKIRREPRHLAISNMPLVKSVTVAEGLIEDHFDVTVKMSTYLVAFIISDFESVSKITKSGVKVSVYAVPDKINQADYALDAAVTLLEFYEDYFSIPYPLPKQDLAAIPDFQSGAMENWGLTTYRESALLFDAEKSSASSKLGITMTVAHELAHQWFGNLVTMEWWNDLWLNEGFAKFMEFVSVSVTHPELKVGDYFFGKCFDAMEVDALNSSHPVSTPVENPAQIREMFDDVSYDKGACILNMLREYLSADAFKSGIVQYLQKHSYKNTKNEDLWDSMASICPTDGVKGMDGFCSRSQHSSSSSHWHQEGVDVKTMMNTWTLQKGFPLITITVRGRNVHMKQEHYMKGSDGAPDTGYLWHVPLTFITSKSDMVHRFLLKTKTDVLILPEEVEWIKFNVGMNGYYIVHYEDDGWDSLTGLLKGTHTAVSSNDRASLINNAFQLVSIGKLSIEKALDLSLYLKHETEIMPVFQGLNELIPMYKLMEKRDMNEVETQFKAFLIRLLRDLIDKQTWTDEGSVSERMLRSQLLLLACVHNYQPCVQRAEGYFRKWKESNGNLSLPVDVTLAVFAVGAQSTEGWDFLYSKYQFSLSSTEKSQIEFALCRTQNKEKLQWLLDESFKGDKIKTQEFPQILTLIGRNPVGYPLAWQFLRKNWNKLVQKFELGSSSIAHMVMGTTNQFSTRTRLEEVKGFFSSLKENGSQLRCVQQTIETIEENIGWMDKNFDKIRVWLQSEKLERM
rRNA inh HTS – selective bacterial rRNA inhibition in E. coli; E. coli WT GFP vs humanized-ribosome RFP mutants, fluorescence, 24 h; hits give low values; DMSO median 0, no signal -100; GFP signal change (wild-type ribosome), % (test concentration not listed); 350,000 compounds, 1.6% hits; AID 720706;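 active means significant combined selectivity score with lowered wild-type GFP, culture density cut under 30%, mutant RFP and density less affected; inactive means any of these conditions unmet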
PGC1a acetyl inh – modulators of PGC1a acetylation; AID 651687; 350,000 compounds, 0.17% hits; inhibition, % at 15.6 µM; U2OS PGC1a acetylation, AlphaScreen anti-acetyl-lysine; with virally co-expressed GCN5 acetyltransferase;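 active means every replicate shows inhibition of at least 40%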;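 further: 0% = neutral control wells and 100% = positive control wells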
* hit, by the source's call; ? = inconclusive; / = no result given. Only some compounds are listed: those with a hit (about 3.2% of all), similar ones and a draw of the others.

SMILES	DENV2 CPE rescue	GSIS activator	CaV13 ICDI inh	ERAP1 inh	rRNA inh HTS	PGC1a acetyl inh
C[C@@H]1CN([C@@H](C)CO)C(=O)c2cc(C3=CCCC3)cnc2O[C@@H]1CN(C)Cc1ccccc1F	-3	/	/	1	/	5
COc1ccc(NC(=O)N(C)C[C@H]2Oc3ccc(NC(=O)CCCCCC(=O)Nc4ccccc4N)cc3C(=O)N([C@H](C)CO)C[C@@H]2C)cc1	-9	-2	/	2	7	9
Cn1nc(-c2ccc(Cl)cc2)c2cc(C(=O)N3CCN(c4ccccc4)CC3)sc21	-3	/	48*	/	3	-6
C[C@H](CO)N1C[C@H](C)[C@@H](CN(C)Cc2ccc(Cl)c(Cl)c2)Oc2ccc(NC(=O)Cc3cn(C)c4ccccc34)cc2CC1=O	7	6	/	0	1	-2
COCC(=O)Nc1cccc2ccccc12	/	/	-4	/	/	/
Cc1ccc(S(=O)(=O)Nc2ccc3c(c2)C(=O)N([C@@H](C)CO)C[C@H](C)[C@@H](CN(C)S(=O)(=O)c2ccc(Cl)cc2)OCCCC[C@@H](C)O3)cc1	9	9	/	/	2	-9
CCOc1cc(/C=N/NC(=O)CCn2nc(C)cc2C)ccc1O	13	53*	-1	1	2	9
O=C(NC1CCCCC1)N[C@@H]1CC[C@H](CCNS(=O)(=O)c2ccccc2)O[C@H]1CO	7	-4	/	2	0	6
CCOC(=O)C1CCCN(C(=O)c2ccc3nc(-c4ccc(OC)c(OC)c4)c(-c4ccc(OC)c(OC)c4)nc3c2)C1 (stereo not drawn)	15	-19	-15	34*	-1	-13
CC[N+](C)(CC)CC(=O)OCC1C(C)C=C(C)CC1C (stereo not drawn)	-3	22	-5	106*	5	-5
O=C1CCC/C(=N\NC(=O)c2ccc(CSc3cccc4cccnc34)cc2)C1	-3	-3	1	2	-21*	1
O=C1C=CCCN1S(=O)(=O)/C=C/c1ccccc1	0	/	/	0	/	59*
Cc1noc(C)c1S(=O)(=O)Nc1ccc2c(c1)CC(=O)N([C@H](C)CO)C[C@H](C)[C@H](CN(C)S(=O)(=O)c1c(C)noc1C)O2	10	17	/	0	0	11
C[C@H]1CN([C@@H](C)CO)C(=O)c2cccc(NC(=O)Nc3ccc(C(F)(F)F)cc3)c2O[C@@H]1CN(C)CC1CC1	31*	-33	/	-2	-12	-29
CCC(=O)N(C)C[C@H]1Oc2ncc(-c3ccc(C#N)cc3)cc2C(=O)N([C@H](C)CO)C[C@H]1C	?	23	/	-3	0	-8
C[C@H](CO)N1C[C@H](C)[C@@H](CN(C)S(=O)(=O)c2cn(C)cn2)Oc2c(NS(=O)(=O)c3ccc(Cl)cc3)cccc2C1=O	/	-1	/	/	-4	0
COc1ccccc1NC(=O)N1C[C@@H]2[C@H](c3ccccc31)[C@@H](CO)N2C(C)=O	44*	8	/	0	6	-7
O=C(CC(NC(=O)c1ccccc1)c1ccccc1)Nc1cccc2ccccc12 (stereo not drawn)	/	95*	-5	/	/	8
Cc1cccc(-c2ccc([C@@H]3[C@H](CO)N4CCCCN(S(=O)(=O)c5ccccc5C)C[C@@H]34)cc2)c1	-14	-7	/	0	-43*	-22
Cc1ccc(S(=O)(=O)c2cc3c(=O)n4ccccc4nc3n(C)c2=N)cc1	/	16	80*	/	/	-16
CC1Cc2ccccc2N1S(=O)(=O)c1cccc(C(=O)N2CC(=O)Nc3ccccc32)c1 (stereo not drawn)	/	-15	-13	/	-37*	-10
Cc1cc(Cl)c2oc(C(=O)N(C)CCCCN3CCOCC3)c(C)c2c1	22*	19	-3	3	-1	8
O=c1c2ccccc2nc(-c2ccco2)n1Cc1ccccc1	/	64*	-11	/	/	12
N/C(=N\OC(=O)Cc1ccccc1)c1ccccc1Cl	-4	4	-15	-2	-17*	/
O=C(Nc1ccc2c(c1)[C@@H]1C[C@H](CC(=O)N3CCc4ccccc4C3)O[C@@H](CO)[C@@H]1O2)C1CCC1	-1	-4	/	0	-11	-3
SMILES	DENV2 CPE rescue	GSIS activator	CaV13 ICDI inh	ERAP1 inh	rRNA inh HTS	PGC1a acetyl inh
CCSc1nnc(-c2cccnc2)n1-c1ccc(C)c(Cl)c1	-6	64*	-6	-3	-10	2
COCC(=O)N(C)C[C@@H]1Oc2ncc(C#Cc3ccc(F)cc3)cc2C(=O)N([C@H](C)CO)C[C@@H]1C	6	11	/	-3	1	12
O=C(N/N=C/c1ccccn1)c1cccs1	0	6	1	0	-24*	/
CCOc1ccc(C(=O)NCC(=O)OCCN2C(=O)c3ccccc3C2=O)cc1OCC	0	57*	-6	-1	-2	/
CCCC[n+]1c(C)sc2cc(OC)ccc21	7	1	-4	35*	6	-7
O=C(NN1C(=O)/C(=C/c2cccs2)SC1=S)c1ccncc1	-2	11	-5	8	-29*	/
C[C@H](CO)N1C[C@H](C)[C@@H](CN(C)Cc2ccccc2)OCCCC[C@H](C)Oc2ccc(NC(=O)c3ccccc3)cc2C1=O	-11	-11	/	/	-2	-19
CCCCCCCCCCOC(=O)C[N+](C)(C)C/C=C(/C)Cl	3	-30	-5	36*	6	/
CC(=O)NS(=O)(=O)c1cccnc1Nc1cccc(Cl)c1	/	/	-3	/	/	-2
Cc1noc(C)c1NC(=O)Nc1ccc2c(c1)C(=O)N([C@H](C)CO)C[C@H](C)[C@H](CN(C)C(=O)Nc1ccc(C(F)(F)F)cc1)OCCCC[C@@H](C)O2	-2	-6	/	-2	3	-1
C[C@H](CO)N1C[C@H](C)[C@H](CN(C)S(=O)(=O)c2ccccc2)Oc2ccc(NC(=O)Nc3cccc4ccccc34)cc2CC1=O	-2	4	/	-6	1	-6
CC(C)NC(=O)C1=NN(c2ccccc2)C(=O)CC1	2	-3	-20	-6	8	8
CCc1nnc(N/N=C/c2ccc(-c3ccc([N+](=O)[O-])cc3)o2)n1N	3	-18	-5	5	-37*	-7
COc1ccc(CN2CC3(CCN(S(=O)(=O)c4ccc(C)cc4)CC3)c3c([nH]c4cc(OC)ccc34)[C@H]2CO)cc1	-24	-38	/	/	-28	2
Cc1noc(C)c1S(=O)(=O)Nc1ccc2c(c1)C(=O)N([C@@H](C)CO)C[C@H](C)[C@@H](CN(C)C(=O)Nc1ccc(F)cc1)OCCCC[C@@H](C)O2	0	-16	/	2	0	-6
Cc1cc(C(=O)c2ccc3ccccc3c2)c(C)o1	8	-31	-4	2	-23*	20
O=C(NCC1CC1)[C@H]1[C@H](CO)[C@H]2Cn3c(cccc3=O)[C@@H]1N2C(=O)c1ccc(F)cc1	4	7	/	-1	2	-6

Bioassay records as filed in PubChem.
